Measured values as given in PubChem BioAssay AID1159580 (chemical genetic matrix, 2015).
Several values for one entry are separate records, joined by “and”; a condition that tells them apart may be missing. Equal values may be shown once. About 2,000 (36%) of roughly 5,500 compounds were called active. Not shown: some 18% with an inconclusive outcome. Rule as the data show it: active = normalized growth mostly below about 0.91 (no sharp cut-off); inconclusive = no clear call, values can overlap the other calls; inactive = mostly above about 0.92. Some of the results follow.

Experiment: chemical genetic growth profiling, strain panel (AID 1159580);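 also: tested at 20 µM; growth read once vehicle control cultures reached saturation at 30 °C; 1 = growth at the plate median or of vehicle wells; lower values mean less growth of the strain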
Details: S. cerevisiae deletion strains, growth OD

Measured: normalized growth

CC(C)NCC(O)c1ccc2ccccc2c1 (stereo not drawn)
inactive: locus YAL013W, strain DEP1, hits give low values 1.02 | locus YAL021C, strain ccr4, hits give low values 0.992 | locus YAL026C, strain drs2, hits give low values 1.01 | locus YAL030W, strain snc1, hits give low values 1 | locus YBL061C, strain skt5, hits give low values 0.998 | locus YBR009C, strain hhf1, hits give low values 0.985 | locus YBR021W, strain FUR4, hits give low values 1.02 | locus YBR023C, strain chs3, hits give low values 1 | locus YBR171W, strain sec66, hits give low values 1 | locus YBR229C, strain ROT2, hits give low values 1.01 | locus YBR231C, strain swc5, hits give low values 0.99 | locus YBR279W, strain paf1, hits give low values 0.998 | locus YCL011C, strain gbp2, hits give low values 1 | locus YCL016C, strain dcc1, hits give low values 1 | locus YCL029C, strain bik1, hits give low values 0.999 | locus YCL061C, strain MRC1, hits give low values 1.01 | locus YCL069W, strain vba3, hits give low values 1 | locus YCR088W, strain abp1, hits give low values 1.01 | locus YDL005C, strain med2, hits give low values 0.999 | locus YDL035C, strain GPR1, hits give low values 1.02 | locus YDL040C, strain nat1, hits give low values 0.987 | locus YDL074C, strain BRE1, hits give low values 1.04 | locus YDL101C, strain DUN1, hits give low values 1.01 | locus YDL134C, strain PPH21, hits give low values 1.02 | locus YDL185W, strain tfp1, hits give low values 1 | locus YDL192W, strain arf1, hits give low values 1 | locus YDR001C, strain nth1, hits give low values 1 | locus YDR069C, strain doa4, hits give low values 0.987 | locus YDR101C, strain arx1, hits give low values 1.01 | locus YDR137W, strain rgp1, hits give low values 0.987 | locus YDR159W, strain sac3, hits give low values 0.971 | locus YDR162C, strain NBP2, hits give low values 1.03 | locus YDR195W, strain ref2 0.966 | locus YDR297W, strain sur2, hits give low values 0.998 | locus YDR318W, strain mcm21, hits give low values 0.992 | locus YDR334W, strain swr1, hits give low values 1 | locus YDR335W, strain msn5, hits give low values 0.999 | locus YDR388W, hits give low values 0.994 | locus YDR392W, strain spt3, hits give low values 0.918 | locus YDR502C, strain sam2, hits give low values 0.995 | locus YEL003W, strain gim4, hits give low values 1.01 | locus YEL037C, strain rad23, hits give low values 1 | locus YEL061C, strain CIN8 (second series), hits give low values 0.996 | locus YEL061C, strain CIN8, hits give low values 1 | locus YER015W, strain faa2, hits give low values 0.992 | locus YER016W, strain bim1, hits give low values 0.997 | locus YER110C, hits give low values 0.994 | locus YER111C, strain swi4, hits give low values 1 | locus YER155C, strain BEM2 (second series), hits give low values 0.998 | locus YER155C, strain BEM2, hits give low values 1.01 | locus YER167W, strain BCK2, hits give low values 1.01 | locus YFR010W, strain ubp6, hits give low values 1 | locus YGL078C, strain dbp3, hits give low values 0.992 | locus YGL086W, strain mad1, hits give low values 1 | locus YGL167C, strain pmr1, hits give low values 1 | locus YGL173C, strain kem1, hits give low values 0.999 | locus YGL227W, strain vid30, hits give low values 0.992 | locus YGL240W, strain doc1, hits give low values 0.995 | locus YGL248W, strain PDE1, hits give low values 1.01 | locus YGL253W, strain hxk2, hits give low values 0.998 | locus YGR135W, strain pre9, hits give low values 0.983 | locus YGR252W, strain gcn5, hits give low values 0.973 | locus YHR013C, strain ard1, hits give low values 0.952 | locus YHR027C, strain rpn1, hits give low values 1 | locus YHR030C, strain SLT2, hits give low values 1.01 and 1.02 | locus YHR079C, strain IRE1 (second series), hits give low values 0.99 | locus YHR079C, strain IRE1, hits give low values 1.02 | locus YHR094C, strain hxt1, hits give low values 0.99 | locus YHR129C, strain ARP1, hits give low values 1.02 | locus YHR142W, strain chs7, hits give low values 1 | locus YHR200W, strain rpn10, hits give low values 0.994 | locus YIL066C, strain RNR3, hits give low values 1.02 | locus YIL073C, strain SPO22, hits give low values 1.01 | locus YIL125W, strain kgd1, hits give low values 0.999 | locus YIR030C, strain dcg1, hits give low values 0.998 | locus YJL092W, strain hpr5, hits give low values 1.01 | locus YJL095W, strain BCK1 (second series), hits give low values 0.999 | locus YJL095W, strain BCK1, hits give low values 1.02 and 1.03 | locus YJL115W, strain asf1, hits give low values 0.996 | locus YJL129C, strain trk1, hits give low values 1.01 | locus YJL134W, strain LCB3, hits give low values 1 | locus YJL154C, strain vps35, hits give low values 0.992 | locus YJL164C, strain tpk1, hits give low values 1 | locus YJL166W, strain qcr8, hits give low values 1 | locus YJL168C, strain set2, hits give low values 0.991 | locus YJL187C, strain SWE1 (second series), hits give low values 1.03 | locus YJL187C, strain SWE1, hits give low values 1 | locus YJR043C, strain POL32, hits give low values 1.05
